Hits are enriched below; roughly 12% of the tested compounds scored in any of these assays.
Cycloheximide cs – counter-screen for Shiga toxin inhibitors: cycloheximide protein synthesis inhibition; hit rate 12% among 300,000; max response, %; AID 2314; cell reporter, cycloheximide protein synthesis inhibition counterscreen; in the data active means max response mostly above about 13%, no sharp cut-off; inactive means mostly below about 14%; further: read at 38.3 µM for the half of the compounds with a filed dose; 0% is about no effect
Lassa entry inh – blocks Lassa virus binding to or entry into cells | Lassa virus pseudotype entry inhibition, cell reporter | Potency, µM (series often up to 37.9 µM), without a hit: at the highest dose activity change, negative = inhibition, most hits filed as inhibitors | hit rate 1.2% among 300,000; calls by dose curve; tested in HEK293 cells; further: potency means the concentration at half of the fitted maximal effect; on the % scale 0 is the no-effect control and ±100 the full control effect; nearly all actives have a fitted effect of over 50% in size
Marburg entry inh – inhibitors of Marburg virus binding or cell entry | Marburg virus pseudotyped entry inhibition, cell reporter | Potency, µM (doses to about 37.8 µM), for the others: at the top dose activity change, negative = inhibition, hits mostly inhibitors | AID 540276 | hit rate 1.8% among 300,000; calls by dose curve; tested in HEK293 cells; further: potency means the concentration at half of the fitted maximal effect; on the % scale 0 is the no-effect control and ±100 the full control effect
Shiga toxin inh – inhibitors of Shiga toxin in Vero cells. AID 2315. hit rate 9.2% among 290,000. Vero cells, Shiga toxin protein synthesis inhibition reporter. inhibition, % at 38.7 µM; in the data active means inhibition mostly above about 28%, no sharp cut-off; inactive means mostly below about 43%; further: 0% is about no effect
An asterisk follows results filed as active; u = inconclusive; x = no result given; [ ] = another dose, or the depositor's remark.

SMILES | Cycloheximide cs | Lassa entry inh | Marburg entry inh | Shiga toxin inh
CC(=O)c1nc(-c2ccccc2)sc1C | 26 | x | x | 77*
Cn1c(N)c(Sc2ccc(F)cc2)c(=O)n(C)c1=O | -2 | x | x | -9
CC(=O)OC1CC(OC2C(O)CC(OC3C(O)CC(OC4CCC5(C)C(CCC6C5CCC5(C)C(C7=CC(=O)OC7)C(O)CC65O)C4)OC3C)OC2C)OC(C)C1OC1OC(CO)C(O)C(O)C1O (stereo not given) | x | u | 0.18µM* | x
COC(=O)C1=C(O)/C(=C\c2cc(C)n(-c3ccccc3C)c2C)N=C1C | 1 | 21% | u | -7
Cc1c(C(=O)N2CCc3ccccc32)oc2ccccc12 | 55* | -18% | u | 69*
O=C1C(=O)N(CCN2CCOCC2)C(c2ccccc2)/C1=C(\O)c1ccc2c(c1)OCCO2 (stereo not given) | 36* | 1% | 1% | 23*
COc1cc(/C=N/NC(=O)c2ccccn2)ccc1OC(=O)c1ccc(Br)cc1 | 25* | -15% | 13% | 41
CCNc1nc(-c2ccc(OC(F)F)cc2)c(C)s1 | 41* | u | u | 124*
Cc1ccnc(NC(=O)c2cc3ccccc3oc2=O)c1 | 27* | 10% | u | 122*
O=C(Nc1sc2c(c1C(=O)O)CCC2)c1ccc(F)cc1 | 8 | u | -17%[46.1 µM] | 37*
Cc1nc2ccccc2n1CC(=O)N/N=C\c1ccccn1 | -4 | 8% | -6% | -15
O=C(CCC(=O)c1ccccc1)NCCOc1ccccc1 | 0 | 7%[46.1 µM] | u | 20
COCCCN(C(C)=O)c1nc(-c2ccc(OC)cc2)cs1 | 20 | 10µM* | u | 36
O=[N+]([O-])c1ccc(Sc2ccccn2)nc1 | 3 | 11%[46.1 µM] | -1%[46.1 µM] | 31
Clc1nnc(N/N=C/c2ccccc2)c2ccccc12 | 47* | -19% | u | 65
O=C(N=Nc1c(O)[nH]c2ccccc12)c1ccc2c(c1)OCO2 | 27* | x | x | 33
CCc1cc2c(=O)[nH]c(-c3ccccn3)nc2s1 | 89* | 5.6µM* | 6.3µM* | 126*
Cc1cc(C(=O)COC(=O)C2COc3ccccc3O2)c(C)n1CC1CCCO1 (stereo not given) | 8 | -12% | 24% | -3
C[C@@]12CCC=C[C@H]1[C@H](c1ccc(C(F)(F)F)cc1)N(Cc1ccccc1)C2=O | -4 | x | x | -3
Cc1ccc(NC(=O)c2cnc3ccccc3n2)cc1C | 51* | -13% | 4%[46.1 µM] | 67*
CCCCCCCCCCOC(=O)c1csc2nnsc12 | 1 | 3% | 4% | -1
CN1CCN(C(=S)Nc2ccc(Oc3ccccc3)cc2)CC1 | 10 | -9%[46.1 µM] | 9%[46.1 µM] | 14
CCCCn1cnc2sc(-c3ccccc3)cc2c1=O | 38* | u | 23%[46.1 µM] | 98*
O=C(Oc1cccc(Cl)c1)N1CCOCC1 | -4 | u | 0% | -7
Clc1cccc(-c2cc3nc4c(c(N5CCN(c6cnccn6)CC5)n3n2)CCCC4)c1 | 38* | 25% | 27% | 37*
SMILES | Cycloheximide cs | Lassa entry inh | Marburg entry inh | Shiga toxin inh
CCOC(=O)C(CC)n1cnc2c(nnn2-c2ccc(F)cc2)c1=O (stereo not given) | -3 | x | x | 13
CCc1nnc(NC(=O)c2ccc(OC)cc2)s1 | 28* | u | 17% | 93*
O=C(CSc1nc2ccccc2o1)N/N=C/c1ccco1 | 21* | x | x | 50*
CCCCC(=NCCc1c(C)[nH]c2ccccc12)C1=C(O)CC(c2ccccc2)CC1=O (stereo not given) | -1 | 8.9µM* | u | 16
COc1cc(/C=N/NC(=O)c2ccccn2)ccc1OC(=O)c1ccccc1Br | 43* | u | -6% | 71*
COc1ccc(CCNC(=O)CSc2nnc(-c3ccco3)c(-c3ccco3)n2)cc1OC | -3 | x | x | -5
COC(=O)c1cc2sc(C)cc2n1CC(=O)Nc1cccc(SC)c1 | x | x | 11%[46.1 µM] | x
COc1cc(NS(=O)(=O)c2ccc3c(c2)C(C)(C)C(=O)N3C)cc(OC)c1 | -1 | x | x | -2
Cc1[nH]n(-c2cccc(Cl)c2)c(=O)c1C=NC12CN3CN(CN(C3)C1)C2 | -1 | 17% | u | -3
